{"source": "PubChem BioAssay (Tox21)", "note": "Inconclusive results are not listed. Where a call stands in place of a potency, no number is given. Active and inactive are the calls of the source. Calls follow the shape of the full dose curve.", "data": [{"biological_target": "Acetylcholinesterase (Homo sapiens) (UniProt P22303)", "sequence (P22303 whole entry, looked up)": "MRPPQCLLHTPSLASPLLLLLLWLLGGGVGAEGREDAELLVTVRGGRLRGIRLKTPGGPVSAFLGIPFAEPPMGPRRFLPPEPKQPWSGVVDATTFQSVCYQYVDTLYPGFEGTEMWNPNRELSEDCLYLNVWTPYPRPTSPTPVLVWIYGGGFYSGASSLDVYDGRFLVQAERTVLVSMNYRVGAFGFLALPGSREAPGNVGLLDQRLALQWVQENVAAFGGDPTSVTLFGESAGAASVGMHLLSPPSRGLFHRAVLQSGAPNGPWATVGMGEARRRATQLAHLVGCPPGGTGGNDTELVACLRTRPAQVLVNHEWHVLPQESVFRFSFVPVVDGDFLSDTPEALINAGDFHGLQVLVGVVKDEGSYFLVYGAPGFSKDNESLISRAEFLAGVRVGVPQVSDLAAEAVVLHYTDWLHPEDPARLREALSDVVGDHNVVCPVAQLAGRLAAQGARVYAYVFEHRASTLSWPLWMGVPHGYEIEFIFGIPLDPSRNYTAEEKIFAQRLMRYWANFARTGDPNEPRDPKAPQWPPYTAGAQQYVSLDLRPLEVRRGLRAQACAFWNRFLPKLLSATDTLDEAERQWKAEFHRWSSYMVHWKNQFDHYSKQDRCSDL", "test": "Acetylcholinesterase (AChE) small molecule antagonists: colormetric cell-based qHTS assay (AID 1347395); also: nearly all actives have a fitted effect of over 30% in size", "settings": "SH-SY5Y cells AChE activity, colorimetric (Ellman); series mostly up to 115 µM", "procedure,_shortened": "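AChE inhibition read colorimetrically via DTNB–thiocholine in SH-SY5Y cells. Compound 30 min, substrate 90 min, both 37 C.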", "values": [{"smiles": "O=C(O)c1cccc(-c2noc(-c3ccccc3F)n2)c1", "Potency": "inactive"}, {"smiles": "CCC(OCCCOC)OC(C)=O", "note": "(stereo not given)", "Potency": "inactive"}, {"smiles": "OCCN1CN(CCO)CN(CCO)C1", "Potency": "inactive"}, {"smiles": "CCN(CC)c1ccc2c(-c3ccc(S(=O)(=O)O)cc3S(=O)(=O)[O-])c3ccc(=[N+](CC)CC)cc-3oc2c1", "Potency": "inactive"}, {"smiles": "Cc1cccc(N(C)C)c1", "Potency": "inactive"}, {"smiles": "CCCCCCCCCOC(=O)c1ccccc1C(=O)OCCCCCCCCC", "Potency": "inactive"}, {"smiles": "CC1=C(O)C(=O)C(C)O1", "note": "(stereo not given)", "Potency": "inactive"}, {"smiles": "CCCCCCCCCCCCS(=O)(=O)Cl", "activity, negative = inhibition": "-0.822% [at 23.6 µM] (inactive)"}, {"smiles": "CN1[C@@H]2CC[C@H]1CC(OC(=O)C(O)c1ccccc1)C2", "note": "(stereo not given in full)", "Potency": "inactive"}, {"smiles": "CC(C(=O)O)c1ccc2c(c1)Cc1cccnc1O2", "note": "(stereo not given)", "Potency": "inactive"}, {"smiles": "CCCCCCCCCC(C)=O", "Potency": "inactive"}, {"smiles": "CC1=NS(=O)(=O)c2cc(Cl)ccc2N1", "Potency": "inactive"}, {"smiles": "O=S(=O)(O)c1ccccc1O", "Potency": "inactive"}, {"smiles": "N#Cc1ccc(C/C(=N/NC(=O)Nc2ccc(OC(F)(F)F)cc2)c2cccc(C(F)(F)F)c2)cc1", "Potency": "inactive"}, {"smiles": "CC(=O)c1c(C)cc(C(C)(C)C)cc1C", "Potency": "inactive"}, {"smiles": "[Ca+2]", "Potency": "inactive"}, {"smiles": "O=C1NC(=O)c2cc([N+](=O)[O-])ccc21", "Potency": "inactive"}, {"smiles": "OC[C@H]1O[C@@H](O[C@@H]2[C@@H](CO)O[C@](O)(CO)[C@H]2O)[C@H](O)[C@@H](O)[C@H]1O", "Potency": "inactive"}, {"smiles": "CC(=O)CCC1=C(C)CCCC1(C)C", "Potency": "inactive"}, {"smiles": "COc1cccc(Br)c1", "Potency": "inactive"}, {"smiles": "Cc1ccc2sc3cccc(C)c3c2c1", "Potency": "inactive"}, {"smiles": "COc1ccc2cccc(CCNC(C)=O)c2c1", "Potency": "inactive"}, {"smiles": "COc1ccc(OC)c(Cl)c1", "Potency": "inactive"}, {"smiles": "CC1(C)CC(N)CC(C)(C)N1", "Potency": "inactive"}, {"smiles": "COc1ncnc(NS(=O)(=O)c2ccc(N)cc2)c1OC", "Potency": "inactive"}, {"smiles": "CCCCCCCCCCCCCCC1CO1", "note": "(stereo not given)", "Potency": "inactive"}, {"smiles": "CCc1cccc(CC)c1NC(=O)C(=O)O", "Potency": "inactive"}, {"smiles": "NC(=O)c1ccncc1", "Potency": "inactive"}, {"smiles": "CCN(C(=O)N(CC)c1ccccc1)c1ccccc1", "Potency": "inactive"}, {"smiles": "COc1ccc(OC(=O)N(CC(=O)O)Cc2ccc(OCCc3nc(-c4ccccc4)oc3C)cc2)cc1", "Potency": "inactive"}, {"smiles": "CCCC(=O)OCCc1ccccc1", "Potency": "inactive"}, {"smiles": "O=S(=O)(O)c1ccc(Nc2nc(Nc3ccc(/C=C/c4ccc(Nc5nc(Nc6ccc(S(=O)(=O)O)cc6)nc(N(CCO)CCO)n5)cc4S(=O)(=O)O)c(S(=O)(=O)O)c3)nc(N(CCO)CCO)n2)cc1", "Potency": "inactive"}, {"smiles": "O=C(OC(=O)c1ccccc1)c1ccccc1", "Potency": "inactive"}, {"smiles": "CCOC(=O)CC(=O)C(=O)OCC", "Potency": "inactive"}, {"smiles": "C/C=C/C=C/C=O", "Potency": "inactive"}, {"smiles": "CCOC(=O)c1ccc(N(C)C)cc1", "Potency": "inactive"}, {"smiles": "CCOC(=O)/C=C/C(=O)OCC", "Potency": "inactive"}, {"smiles": "CC(CSC(=O)c1ccccc1)C(=O)N1C[C@@H](Sc2ccccc2)C[C@H]1C(=O)O", "note": "(stereo not given in full)", "activity, negative = inhibition": "0.861% [at 23.6 µM] (inactive)"}, {"smiles": "COc1ccc2nc(NC(=O)Nc3ccccc3)sc2c1", "Potency": "inactive"}, {"smiles": "CC1=CC(=O)CC(C)(C)C1=O", "Potency": "inactive"}]}]}
